Measurements taken from patent publication US20130210151, “ENDONUCLEASE FOR GENOME EDITING” (University of Western Ontario, published 2013).

biological target: TevN201-ZFE-6xHis (I-TevI 1-201 fused to ryA zinc finger) (synthetic (bacteriophage T4 I-TevI …)); experiment: cleavage_in_vitro; 10 mM MgCl2, 100 mM NaCl, pH 8.0, 37 C; conditions: tags: C-terminal 6xHis; dsDNA, one strand shown
Procedure: Single time-point cleavage assays to determine the EC_{0.5max} of N201 Tev-ZFE were performed in buffer containing 20 mM Tris-HCl pH 8.0, 100 mM NaCl, 10 mM MgCl₂, 5% glycerol, 1 mM DTI and 10 nM pTZHS1.33. Reactions were incubated for 3 minutes at 37° C., stopped with 5 μl stop solution (100 mM EDTA, 40% glycerol, and bromophenol blue), and electrophoresed on a 1% agarose gel prior to staining with ethiduium bromide and analysis on an AlphaImager™3400 (Alpha Innotech). The EC_{0.5max} was determined by fitting the data to the equation
Cleavage assays were performed with wild type and mutant substrates and increasing concentrations of TevN201-ZFE to determine the amount of protein required for half-maximal cleavage (EC_{0.5max}). […] The greater substrate discrimination observed in the genetic assay likely reflects lower in vivo protein concentrations than those used for in vitro cleavage assays. […] Although the BmoN221-ZFE substrate specificity was not tested extensively, it was shown that the chimeric endonuclease cleaved the Bmo-ryA substrate plasmid, but not the target-less control plasmid.

Sequence	binding signal
CTAGAAAACACTCAGTAGATGTTTTCTTGGGTCTACCGTCCCACGCCGCATG	~60 fold higher EC0.5max vs TZ1.33
CTAGACAACACTCAGTAGATGTTTTCTTGGGTCTACCGTCCCACGCCGCATG	~4.7 fold higher EC0.5max vs TZ1.33
